rTrxR1 inhibitor: inhibitors of rat thioredoxin reductase 1. O89049. recombinant rTrxR1, NADPH fluorescence consumption, selenite substrate. Potency, µM (doses to about 114 µM), inactives show top-dose activity change, negative = inhibition, most hits filed as inhibitors. hit rate 1% among 390,000. AID 588453; also: % is scaled to controls: 0 for no effect and ±100 for the full control effect; nearly all actives have a fitted effect of over 65% in size
Target sequence (O89049 whole entry, looked up): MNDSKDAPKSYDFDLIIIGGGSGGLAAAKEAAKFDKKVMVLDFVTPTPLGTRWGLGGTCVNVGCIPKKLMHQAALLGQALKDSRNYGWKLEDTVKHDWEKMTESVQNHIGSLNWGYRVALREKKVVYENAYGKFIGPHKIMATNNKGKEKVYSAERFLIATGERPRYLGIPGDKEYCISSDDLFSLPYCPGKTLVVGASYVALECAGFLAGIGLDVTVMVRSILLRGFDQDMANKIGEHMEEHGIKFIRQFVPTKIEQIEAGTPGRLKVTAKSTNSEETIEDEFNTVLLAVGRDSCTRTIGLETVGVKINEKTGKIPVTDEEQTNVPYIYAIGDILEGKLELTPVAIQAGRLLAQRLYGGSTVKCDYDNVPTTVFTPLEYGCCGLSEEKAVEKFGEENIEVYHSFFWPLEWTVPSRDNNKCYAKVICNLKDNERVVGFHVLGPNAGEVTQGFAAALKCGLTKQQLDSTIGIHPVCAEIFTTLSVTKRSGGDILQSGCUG
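Rat TrxR1 (90 nM in the dispensed reagent) was pre-reduced with 400 uM NADPH for 5 min at room temperature, then incubated with compound for 15 min. After 400 uM selenite was added, NADPH fluorescence (Ex 340/Em 450 nm) was followed for 8 min.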
GRP78 ERSR act: ER stress response induction in glioma. Potency, µM, inactives show top-dose activation, actives largely listed as activators. hit rate 0.02% among 420,000. U87-MG GRP78 promoter luciferase reporter, 16 h; also: series mostly up to about 76 µM; % of control where 0% means no effect; nearly all actives have a fitted effect of over 35% in size
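Stably transfected U87-MG human glioma cells carrying a GRP78-based luminescent sensor were seeded at 1000 cells/well, pin-dosed with compounds and incubated 16 h. Luciferase reagent was then added, and end-point luminescence was read after 10 min at room temperature.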
TrxR1 substrate: is turned over as a substrate by rat TrxR1. O89049. purified TrxR1 substrate turnover, NADPH consumption readout. Potency, µM (series often up to 114 µM), inactives show at the highest dose activity change, negative = substrate turnover. hit rate 0.01% among 390,000; also: % is scaled to controls: 0 for no effect and ±100 for the full control effect; nearly all actives have a fitted effect of over 50% in size
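Rat TrxR1, dispensed at 90 nM, was prereduced with 400 uM NADPH (final) for 5 min at ~22 deg C, then incubated with compound 15 min before 400 uM selenite. A first-read NADPH fluorescence drop versus no-compound background flagged substrates.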
Apoferritin bind: candidate novel general anesthetic via apoferritin binding; hit rate 0.074% among 350,000; Potency, µM (doses to about 77.5 µM), inactives show top-dose activity change, negative = displacement, hits mostly inhibitors; AID 485281; apoferritin/1-aminoanthracene competitive binding, fluorescence; P02791; also: % is scaled to controls: 0 for no effect and ±100 for the full control effect; nearly all actives have a fitted effect of over 20% in size
Target sequence (P02791 2-175 limits assumed): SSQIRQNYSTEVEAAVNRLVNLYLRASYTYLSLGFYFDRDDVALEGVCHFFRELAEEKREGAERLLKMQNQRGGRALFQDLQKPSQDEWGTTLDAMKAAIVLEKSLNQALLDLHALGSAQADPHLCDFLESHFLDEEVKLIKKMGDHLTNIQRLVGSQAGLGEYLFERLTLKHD
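In PBS, apoferritin at 10 uM is loaded with 1-AMA from a 50% saturated solution. After 10 min of compound exposure at ambient temperature, reduced 535 nm fluorescence indicates probe displacement.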
ALOX12 inh: inhibitors of human 12S-lipoxygenase ALOX12 | purified 12hLO, xylenol orange hydroperoxide absorbance | hit rate 1.1% among 580,000 | P18054 | Potency, µM (series often up to 108 µM), inactives show top-dose activity change, negative = inhibition, actives largely listed as inhibitors | AID 1671190; also: % is scaled to controls: 0 for no effect and ±100 for the full control effect
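Hydroperoxide product was detected by ferrous iron/xylenol orange as the 573 to 405 nm absorbance ratio. Arachidonic acid at 40 uM (final) was turned over for 30 min at room temperature by 150 nM human 12hLO, pH 7.0 Hepes buffer, after 15 min compound preincubation.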
mIDH1 inhibitor: blocks human mutant IDH1 R132H enzyme. AID 602179. IDH1-R132H enzyme, NADPH consumption, diaphorase/resazurin fluorescence. O75874. Potency, µM (highest dose often 76.6 µM), inactives show at the highest dose activity change, negative = inhibition, most hits filed as inhibitors. hit rate 0.093% among 390,000; also: % is scaled to controls: 0 for no effect and ±100 for the full control effect; nearly all actives have a fitted effect of over 65% in size
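IDH1-R132H (0.5 ug/mL) preincubated 30 min with compound, then NADPH (0.016 mM) and alpha-KG (2 mM) added; 80 min at RT, pH 7.5. Remaining NADPH coupled via diaphorase/resazurin to fluorescence (540/590 nm); concentration-response curves normalized to no-enzyme control.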
* hit, by the source's call; u = inconclusive; x = no result shown; ! = repeats disagree; [ ] = remark or other dose. Sampled rows, rich in hits. Any-hit rate of the full collection: about 1.7%. Calls follow the shape of the dose curve; as a rule, active = well fitted curve in the direction sought with a large enough effect; inconclusive = small, poorly fitted or top-dose-only effect, or another doubt; inactive = no such curve, though single readings can be large; an effect the other way counts as inactive or inconclusive. Potency is read from the fitted curve at half-maximal effect.

SMILES	rTrxR1 inhibitor	GRP78 ERSR act	TrxR1 substrate	Apoferritin bind	ALOX12 inh	mIDH1 inhibitor
CCOc1cc(CNc2ccc(O)cc2)ccc1OCc1ccc(Cl)cc1	50µM*	u	-8%	u	264%	14%
COc1cccc(C2OCC(C)(C)n3c(-c4ccccc4)c4c(=O)n(C)c(=O)n(C)c4c32)c1O (centres undefined)	x	x	x	x	11µM*	x
N#Cc1c2c(c(Nc3ccccc3)n3c1nc1ccccc13)CCC2	6%	-10%	3%[2.29 µM]	-1%	157%	-3%
O=C(/C=C/c1cc2ccccc2nc1N1CCOCC1)c1cccc(O)c1	x	x	x	x	16µM*	x
O=[N+]([O-])c1ccc(C=NNc2ccccc2)cc1	-21%	6%	-16%	x	u	1%
COc1cc(C(C)N)ccc1OCC(F)(F)F (centres undefined)	x	x	x	x	4%	x
Clc1cccc(-c2cnc3n2C[C@H](CNCc2ccccc2)OC3)c1	x	x	x	x	2%[176 µM]	x
COc1ccc(OC)c(S(=O)(=O)NCC(c2cccs2)S(=O)(=O)c2ccc(F)cc2)c1 (centres undefined)	3.2µM*	-3%	2%[57.1 µM]	24%	-26%	9%
COc1cc(OC)cc(C(=O)/C(=C\c2ccncc2)c2nc3ccccc3o2)c1	x	x	x	x	28µM*	x
CC(C)c1ccc(NC(=O)C2CCCCC(=O)N2)cc1 (centres undefined)	x	x	x	x	-3%	x
COc1ccc(C[C@H](NC(=O)C2=C[C@@H](Oc3cc(F)ccc3Br)[C@H](O)[C@H](O)C2)C(N)=O)cc1	x	x	x	x	4%	x
c1ccc(N2CCN(c3nc4ccccc4n4cnnc34)CC2)cc1	14%	-3%	43%	-14%	19%[57.4 µM]	9%
CC(C)CN1C(=O)/C(=C/c2ccco2)NC1=S	-73%	-1%	-10%	-15%	28µM*	3%
C=CCN1CCN(C(c2ccccc2)c2nnnn2CCC(C)C)CC1 (centres undefined)	28µM*	5%	6%[57.1 µM]	-15%	-29%	3%
CC(=O)N1CCc2cc(C(=O)Nc3nc4ccccc4[nH]3)ccc21	x	x	x	x	8%	x
O=[N+]([O-])c1ccc(S(=O)(=O)NCC(c2ccco2)N2CCc3ccccc3C2)cc1 (centres undefined)	-9%	-2%	-11%	x	14µM*	12%
COc1cc2c(cc1OC)-c1cc(NC3CCCCC3)nc(=O)n1CC2	2%	2%	6%	-12%	25µM*	-1%
O=C(CCC(=O)CCN1CCCCC1)CCN1CCCCC1	1.8µM*	-2%	8%[57.1 µM]	-4%	0%	0%
Cc1ccc(N2C(=O)C(Cl)=C(Nc3c(C)n(C)n(-c4ccccc4)c3=O)C2=O)cc1	18µM*	-1%	8%	-13%	u	-1%
COc1cccc(-c2nc(CS(=O)CC(=O)NCc3ccccc3Cl)c(C)o2)c1 (centres undefined)	5%[57.1 µM]	2%	3%[57.1 µM]	28µM*	39%	-9%
Cc1cc2oc(=O)cc(CN3CCN(C)CC3)c2cc1Cl	x	x	x	x	-25%	x
O=C(NC(=S)Nc1ccc2c(c1)OCO2)c1ccccc1	u	2%	10%	-23%	73%	0%
CCOc1ccccc1C1NC(=O)N(CC(=O)NC2CCCC2)C2=C1C(=O)OC2 (centres undefined)	x	x	x	x	5%	x
CCc1nnc(NS(=O)(=O)c2ccc(N/C=C(\C=O)c3nc4cc(Cl)ccc4o3)cc2)s1	-10%	-1%	-11%	-16%	8.9µM*	-1%
O=C(/C=C/c1ccccc1)C1=C(O)C(=O)N(CCO)C1c1ccccc1[N+](=O)[O-] (centres undefined)	u	-6%	-21%	-19%	u	1%
SMILES	rTrxR1 inhibitor	GRP78 ERSR act	TrxR1 substrate	Apoferritin bind	ALOX12 inh	mIDH1 inhibitor
O=C1CC(N2CCC(c3nc4ccccc4o3)CC2)C(=O)N1c1cccc(Cl)c1 (centres undefined)	x	x	x	x	-2%	x
CC1CN(Cc2ccccc2)C(=O)N(c2ccccc2)C1=O (centres undefined)	4%	-2%	-3%	x	-10%	0%
CNC(=O)C(C)(C)N1CCC[C@H]1C(=O)NCCc1ccccn1	x	x	x	x	111%[176 µM]	x
COc1cc2c(cc1OC)C1=C(C#N)COCN1CC2	13µM*	-4%	20%	36%	-14%	2%
O=c1c(Cl)cc(Cl)nn1-c1ccccc1	25µM*	-13%	-5%	-5%	0%	11%
Cc1cc(=O)[nH]c(SCC(=O)c2ccc(O)c(O)c2)n1	56µM*	-3%	-20%	-7%	4.5µM*	-11%
CN(C)/C=C/C(=O)c1ccc(Br)cc1	1%	1%	-11%	-10%	7.9µM*	10%
C/C(=C\C(=O)c1ccc(Br)cc1)NCc1ccc2c(c1)OCO2	-2%[11.4 µM]	1%	-5%[11.4 µM]	u	20%	2%
CC(C)c1ccc(CNc2nc(NCC3CC3)nc3ccsc23)cc1	x	-12%	x	x	50µM*	x
O=C(N/N=C/c1ccco1)c1cccc(N2CCCC2=O)c1	-5%	-2%	-2%	-7%	-13%	10%
CCOC(=O)CC(=O)CSc1nc2c(sc(=S)n2-c2ccccc2)c(=O)[nH]1	u	4%	-8%	-9%	-28%	-8%
O=C(Nc1ccc2oc(C3CC3)nc2c1)c1n[nH]c(=O)c2ccccc12	x	x	x	x	7%	x
Cc1ccc(-c2cc(C(=O)O)c3cccc(C)c3n2)s1	x	x	x	x	11µM*	x
CCN(CC)c1ccc(-c2nnc(SCCCn3c(=O)c4c(ncn4C)n(C)c3=O)o2)cc1	x	x	x	x	25%	x
O=C(O)c1ccc(F)c2ccccc12	x	x	x	x	-18%	x
Cn1cc(/C=C/c2ccnc3ccccc23)c2ccccc21	-20%	0%	-7%	x	x	x
COC(=O)C1=C(C)N(Cc2ccco2)C(=O)/C1=C\c1ccc([N+](=O)[O-])cc1	20µM*	u	-1%	-18%	u	3%
Cc1ccc(/C=C/C(=O)Nc2ccc(S(N)(=O)=O)cc2)o1	5µM*	4%	4%[57.1 µM]	-5%	u	2%
O=C(NCCN1CCC(n2c(=O)[nH]c3ccccc32)CC1)c1ccc(F)cc1Cl	x	x	x	x	1.1µM*	x
N#CC1=C(N)C(C#N)(C#N)C(c2cccnc2)C2CC(c3ccccc3)CC=C12 (centres undefined)	u	-11%	7%	-9%	x	13µM*
Fc1cccc(-c2nc(COc3ccc(Br)cc3F)co2)c1	x	x	x	x	32µM*	x
CC(C)C(=O)N1CCN(S(=O)(=O)c2ccc3ccccc3c2)CC1	16%	-4%	9%	-8%	-3%	9%
Cc1nc2nc(NCc3ccccc3)[nH]n2c(=O)c1CCC(=O)Nc1cccc2ccccc12	x	x	x	x	1%	x
